Data on eight sequences can be found in article PMC7862700, “An all-to-all approach to the identification of sequence-specific readers for epigenetic DNA modifications on cytosine”.

Test in all cases: DAPPL (digital affinity profiling via proximity ligation, sequencing); 10 mM Tris-HCl pH 7.5, 50 mM NaCl, 1 mM DTT, 4% glycerol, room temperature, 30 min; GST-TFs on glutathione beads, 16-mer random dsDNA library, 0.1% formaldehyde crosslink after washing; high values mean tight binding
Conditions in all cases: protein: recombinant; tags: N-terminal GST; dsDNA, one strand shown

Assay [1] has as its target T1, ERF (Homo sapiens, UniProt P50548 1-548).
T1 sequence: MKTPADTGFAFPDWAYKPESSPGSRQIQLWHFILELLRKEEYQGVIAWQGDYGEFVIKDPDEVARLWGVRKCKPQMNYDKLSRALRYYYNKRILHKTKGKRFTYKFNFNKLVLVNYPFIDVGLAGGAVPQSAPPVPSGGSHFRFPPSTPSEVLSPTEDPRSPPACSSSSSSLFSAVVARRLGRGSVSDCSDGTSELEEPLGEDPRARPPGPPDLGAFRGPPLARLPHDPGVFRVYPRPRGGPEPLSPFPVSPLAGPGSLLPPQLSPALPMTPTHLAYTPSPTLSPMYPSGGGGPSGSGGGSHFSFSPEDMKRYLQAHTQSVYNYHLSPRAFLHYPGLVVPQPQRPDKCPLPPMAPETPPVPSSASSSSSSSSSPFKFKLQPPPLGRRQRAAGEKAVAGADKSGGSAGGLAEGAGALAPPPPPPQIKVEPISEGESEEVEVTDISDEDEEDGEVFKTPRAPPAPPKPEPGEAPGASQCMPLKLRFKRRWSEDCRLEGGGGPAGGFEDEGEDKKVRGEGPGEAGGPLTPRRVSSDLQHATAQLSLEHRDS
Summed up: (§1)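 Human transcription factors fused to GST were expressed in yeast, captured on glutathione beads, given DNA barcodes and pooled with a GST-only negative control. Pools were incubated with 200 nmole of a 16-mer random double-stranded DNA library in Tris/NaCl/DTT/glycerol buffer at room temperature for 30 min. They were then washed, crosslinked with 0.1% formaldehyde, proximity-ligated (BsaI/T4 ligase, 1 h, 37 °C), PCR-amplified and sequenced on an Illumina NextSeq500. Binding signal is each 6-mer's read frequency for a factor divided by its frequency for the GST control.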

Assay [2] deals with T2, ETV3L (Homo sapiens, UniProt Q6ZN32 1-361).
T2 sequence: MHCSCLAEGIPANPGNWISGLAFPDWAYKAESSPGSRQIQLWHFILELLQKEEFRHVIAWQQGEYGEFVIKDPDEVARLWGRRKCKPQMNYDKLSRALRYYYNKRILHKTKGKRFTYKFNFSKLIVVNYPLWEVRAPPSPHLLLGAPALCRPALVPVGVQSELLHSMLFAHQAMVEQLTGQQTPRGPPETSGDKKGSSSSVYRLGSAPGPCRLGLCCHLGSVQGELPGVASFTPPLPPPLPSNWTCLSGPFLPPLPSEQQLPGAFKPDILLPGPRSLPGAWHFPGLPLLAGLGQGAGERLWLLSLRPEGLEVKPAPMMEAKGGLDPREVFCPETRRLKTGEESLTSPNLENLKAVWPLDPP
The essentials: as §1

The target of assay [3] is T3, ETS2 (Homo sapiens, UniProt P15036 1-469).
T3 sequence: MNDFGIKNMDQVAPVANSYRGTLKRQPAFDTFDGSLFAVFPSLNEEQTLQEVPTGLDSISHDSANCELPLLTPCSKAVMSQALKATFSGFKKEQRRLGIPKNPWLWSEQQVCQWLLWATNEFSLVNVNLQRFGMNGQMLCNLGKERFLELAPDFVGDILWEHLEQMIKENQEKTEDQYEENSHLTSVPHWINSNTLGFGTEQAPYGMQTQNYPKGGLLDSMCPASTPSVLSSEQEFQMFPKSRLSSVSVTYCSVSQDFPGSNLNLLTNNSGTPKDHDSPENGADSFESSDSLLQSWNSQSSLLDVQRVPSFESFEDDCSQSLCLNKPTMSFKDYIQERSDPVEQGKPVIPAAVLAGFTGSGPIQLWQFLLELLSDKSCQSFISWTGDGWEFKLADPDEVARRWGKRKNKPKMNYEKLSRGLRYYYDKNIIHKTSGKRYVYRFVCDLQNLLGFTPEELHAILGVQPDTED
Summed up: as §1

For assay [4], the target named is T4, SPDEF (Homo sapiens, UniProt O95238 1-335).
T4 sequence: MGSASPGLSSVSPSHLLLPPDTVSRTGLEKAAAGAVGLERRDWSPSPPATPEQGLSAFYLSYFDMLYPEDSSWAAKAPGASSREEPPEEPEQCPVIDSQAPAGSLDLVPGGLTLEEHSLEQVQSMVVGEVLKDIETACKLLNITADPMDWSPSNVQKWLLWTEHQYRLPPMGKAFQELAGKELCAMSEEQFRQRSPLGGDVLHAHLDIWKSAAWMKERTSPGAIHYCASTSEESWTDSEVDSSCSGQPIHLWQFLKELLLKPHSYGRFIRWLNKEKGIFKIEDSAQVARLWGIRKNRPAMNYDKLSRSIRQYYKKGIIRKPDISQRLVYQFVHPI
Summed up:
as §1

In assay [5] the target is T5, ETV7 (Homo sapiens, UniProt Q9Y603 1-341).
T5 sequence: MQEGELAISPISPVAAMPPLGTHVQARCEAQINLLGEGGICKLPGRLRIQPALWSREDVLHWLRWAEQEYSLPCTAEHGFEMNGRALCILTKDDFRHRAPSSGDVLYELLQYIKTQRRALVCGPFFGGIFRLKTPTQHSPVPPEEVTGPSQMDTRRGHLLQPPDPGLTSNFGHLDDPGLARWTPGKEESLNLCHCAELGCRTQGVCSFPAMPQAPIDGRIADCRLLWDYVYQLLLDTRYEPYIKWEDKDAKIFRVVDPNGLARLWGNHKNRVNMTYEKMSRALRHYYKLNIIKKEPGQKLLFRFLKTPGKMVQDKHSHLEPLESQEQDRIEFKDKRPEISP
Summed up: as §1

Assay [6] addresses T6, ELF5 (Homo sapiens, UniProt Q9UKW6-2 1-255).
T6 sequence: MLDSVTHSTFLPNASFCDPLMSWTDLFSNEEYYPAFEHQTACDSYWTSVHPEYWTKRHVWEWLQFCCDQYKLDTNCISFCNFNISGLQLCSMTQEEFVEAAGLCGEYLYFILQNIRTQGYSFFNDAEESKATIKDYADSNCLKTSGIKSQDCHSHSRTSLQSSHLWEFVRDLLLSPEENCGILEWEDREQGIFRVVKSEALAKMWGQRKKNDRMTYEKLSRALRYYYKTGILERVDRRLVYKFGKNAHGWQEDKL
Summed up: as §1

In assay [7] the target is T7, ETV3 (Homo sapiens, UniProt P41162-2 1-143).
T7 sequence: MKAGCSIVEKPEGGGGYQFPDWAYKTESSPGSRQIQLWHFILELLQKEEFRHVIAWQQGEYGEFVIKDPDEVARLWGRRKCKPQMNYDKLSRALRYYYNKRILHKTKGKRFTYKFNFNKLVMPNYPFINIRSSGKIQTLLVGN
Summed up:
as §1

The target of assay [8] is ETV6 (Homo sapiens, UniProt P41212 1-452). Summed up:
as §1

Sequence of ETV6 (P41212 whole entry): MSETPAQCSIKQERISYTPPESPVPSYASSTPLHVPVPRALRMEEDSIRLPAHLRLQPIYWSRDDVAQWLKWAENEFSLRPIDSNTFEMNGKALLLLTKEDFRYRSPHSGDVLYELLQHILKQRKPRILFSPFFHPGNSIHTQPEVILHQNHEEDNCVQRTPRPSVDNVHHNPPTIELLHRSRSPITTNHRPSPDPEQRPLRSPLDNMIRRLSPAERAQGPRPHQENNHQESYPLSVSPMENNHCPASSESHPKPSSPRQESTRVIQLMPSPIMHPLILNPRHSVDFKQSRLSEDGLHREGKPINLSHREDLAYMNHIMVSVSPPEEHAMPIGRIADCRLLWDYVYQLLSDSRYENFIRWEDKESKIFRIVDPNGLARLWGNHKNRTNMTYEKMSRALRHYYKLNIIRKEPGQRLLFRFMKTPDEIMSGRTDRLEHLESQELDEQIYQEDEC

CTTACC: the binding signal is 1.19 fold enrichment (6-mer frequency, TF over GST control) in assay [1]; 1.16 fold enrichment (6-mer frequency, TF over GST control) in assay [2]; 1.29 fold enrichment (6-mer frequency, TF over GST control) in assay [3]; 1.39 fold enrichment (6-mer frequency, TF over GST control) in assay [4]; 1.29 fold enrichment (6-mer frequency, TF over GST control) in assay [5]; 1.39 fold enrichment (6-mer frequency, TF over GST control) in assay [6]. In addition, the binding signal in assay [7] is 1.22 fold enrichment (6-mer frequency, TF over GST control); in assay [8], 1.19 fold enrichment (6-mer frequency, TF over GST control).
For the sequence AAGTCA, the binding signal was 1.2 fold enrichment (6-mer frequency, TF over GST control) in assay [1]; 1.19 fold enrichment (6-mer frequency, TF over GST control) in assay [2]; 1.21 fold enrichment (6-mer frequency, TF over GST control) in assay [3]; 1.18 fold enrichment (6-mer frequency, TF over GST control) in assay [4]; 1.24 fold enrichment (6-mer frequency, TF over GST control) in assay [5]; 1.21 fold enrichment (6-mer frequency, TF over GST control) in assay [6]. The binding signal in assay [7] is 1.15 fold enrichment (6-mer frequency, TF over GST control); in assay [8], 1.26 fold enrichment (6-mer frequency, TF over GST control).
In the case of TAGAAG, the binding signal was 1.42 fold enrichment (6-mer frequency, TF over GST control) in assay [1]; 1.17 fold enrichment (6-mer frequency, TF over GST control) in assay [2]; 1.12 fold enrichment (6-mer frequency, TF over GST control) in assay [3]; 1.06 fold enrichment (6-mer frequency, TF over GST control) in assay [4]; 1.24 fold enrichment (6-mer frequency, TF over GST control) in assay [5]; 1.12 fold enrichment (6-mer frequency, TF over GST control) in assay [6]. The binding signal was 1.12 fold enrichment (6-mer frequency, TF over GST control) in assay [7] and 1.17 fold enrichment (6-mer frequency, TF over GST control) in assay [8].
On to CCGTAT, for which the binding signal in assay [1] was 1.19 fold enrichment (6-mer frequency, TF over GST control); in assay [2], 1.17 fold enrichment (6-mer frequency, TF over GST control); in assay [3], 1.18 fold enrichment (6-mer frequency, TF over GST control); in assay [4], 1.41 fold enrichment (6-mer frequency, TF over GST control); in assay [5], 1.09 fold enrichment (6-mer frequency, TF over GST control); in assay [6], 1.31 fold enrichment (6-mer frequency, TF over GST control). In addition, the binding signal in assay [7] is 1.38 fold enrichment (6-mer frequency, TF over GST control); in assay [8] it was 1.24 fold enrichment (6-mer frequency, TF over GST control).
Regarding CGCTCT, the binding signal was 1.3 fold enrichment (6-mer frequency, TF over GST control) in assay [1]; 1.37 fold enrichment (6-mer frequency, TF over GST control) in assay [2]; 1.31 fold enrichment (6-mer frequency, TF over GST control) in assay [3]; 1.25 fold enrichment (6-mer frequency, TF over GST control) in assay [4]; 1.18 fold enrichment (6-mer frequency, TF over GST control) in assay [5]; 1.24 fold enrichment (6-mer frequency, TF over GST control) in assay [6]. The binding signal in assay [7] is 1.25 fold enrichment (6-mer frequency, TF over GST control); in assay [8], 1.26 fold enrichment (6-mer frequency, TF over GST control).
With ACATCG, the binding signal is 1.11 fold enrichment (6-mer frequency, TF over GST control) in assay [1]; 1.18 fold enrichment (6-mer frequency, TF over GST control) in assay [2]; 1.02 fold enrichment (6-mer frequency, TF over GST control) in assay [3]; 1.08 fold enrichment (6-mer frequency, TF over GST control) in assay [4]; 1.07 fold enrichment (6-mer frequency, TF over GST control) in assay [5]; 1.01 fold enrichment (6-mer frequency, TF over GST control) in assay [6]. In addition, the binding signal was 1.08 fold enrichment (6-mer frequency, TF over GST control) in assay [7] and 1.04 fold enrichment (6-mer frequency, TF over GST control) in assay [8].
As for CGTCCG, the binding signal was 1.32 fold enrichment (6-mer frequency, TF over GST control) in assay [1]; 1.19 fold enrichment (6-mer frequency, TF over GST control) in assay [2]; 1.28 fold enrichment (6-mer frequency, TF over GST control) in assay [3]; 1.48 fold enrichment (6-mer frequency, TF over GST control) in assay [4]; 1.37 fold enrichment (6-mer frequency, TF over GST control) in assay [5]; 1.44 fold enrichment (6-mer frequency, TF over GST control) in assay [6]. The binding signal in assay [7] was 1.22 fold enrichment (6-mer frequency, TF over GST control); in assay [8], 1.34 fold enrichment (6-mer frequency, TF over GST control).
For the sequence ATTAGC, the binding signal is 1.09 fold enrichment (6-mer frequency, TF over GST control) in assay [1]; 1.13 fold enrichment (6-mer frequency, TF over GST control) in assay [2]; 1.13 fold enrichment (6-mer frequency, TF over GST control) in assay [3]; 1.09 fold enrichment (6-mer frequency, TF over GST control) in assay [4]; 1.17 fold enrichment (6-mer frequency, TF over GST control) in assay [5]; 1.1 fold enrichment (6-mer frequency, TF over GST control) in assay [6]. Further, the binding signal in assay [7] was 1.16 fold enrichment (6-mer frequency, TF over GST control); in assay [8], 1.1 fold enrichment (6-mer frequency, TF over GST control).
